This note sets out measurements from PubChem BioAssay AID720648 (The Scripps Research Institute Molecular Screening Center, 2013).

As a reminder, the inhibition is the relative decrease from the control value, in per cent.

Among all 370,000 compounds or so, about 3,100 (0.84%) were called active. The entries come from a sample that favours actives as a whole. A number with no mark means an inactive call.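 The calls were made as follows: active = inhibition above the mean of compounds lying between control limits plus 3 SD, set per campaign (cut at about 8.5% in these data); inactive = the rest.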

Chain of Disintegrin and metalloproteinase domain-containing protein 17 (Homo sapiens) (P78536 215-824 limits assumed): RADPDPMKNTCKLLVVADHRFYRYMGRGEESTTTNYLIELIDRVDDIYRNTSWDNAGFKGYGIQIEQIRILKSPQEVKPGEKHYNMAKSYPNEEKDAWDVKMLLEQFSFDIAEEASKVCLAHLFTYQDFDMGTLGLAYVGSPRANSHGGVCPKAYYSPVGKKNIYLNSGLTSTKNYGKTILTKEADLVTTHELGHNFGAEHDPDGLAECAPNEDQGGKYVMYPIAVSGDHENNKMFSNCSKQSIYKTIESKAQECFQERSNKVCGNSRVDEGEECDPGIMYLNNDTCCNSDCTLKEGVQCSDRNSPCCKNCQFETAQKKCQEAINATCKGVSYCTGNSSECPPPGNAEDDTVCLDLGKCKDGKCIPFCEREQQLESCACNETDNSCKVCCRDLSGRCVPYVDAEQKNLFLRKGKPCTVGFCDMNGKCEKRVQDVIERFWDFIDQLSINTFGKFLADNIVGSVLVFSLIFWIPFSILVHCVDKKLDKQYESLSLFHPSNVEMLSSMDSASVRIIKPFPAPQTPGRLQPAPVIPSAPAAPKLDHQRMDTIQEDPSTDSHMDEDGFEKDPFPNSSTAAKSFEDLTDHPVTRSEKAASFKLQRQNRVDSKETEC

The assay addresses Disintegrin and metalloproteinase domain-containing protein 17 (Homo sapiens) (UniProt P78536). Briefly: inhibition of ADAM17 peptide cleavage – biochemical, QFRET, primary screen (AID 720648).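 Also: 0% = DMSO-only wells as the low control.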 The settings on record: recombinant ADAM17, EDANS/DABCYL FRET peptide cleavage; at 6.95 µM; hits give high values.
Turning to `CC(=O)Nc1nc2ncccn2c1-c1ccc(C(F)(F)F)cc1`, the inhibition is -266%.

Consider `O=C(CCNS(=O)(=O)c1ccccc1C(F)(F)F)NCc1ccc2c(c1)OCO2`, for which the inhibition was -0.25%. Under `COc1ccc(C(c2nnnn2C2CCCC2)N2CCN(C/C=C/c3ccccc3)CC2)cc1` (centres undefined) stands -1.95%; under `Cc1ccc(/C=N/NC(=O)CSc2nc3ccccc3o2)cc1`, 10.3% (active); under `Cc1cc(NC(=O)CN2C(=O)NC(CCc3ccccc3)C2=O)no1` (centres undefined), -0.8%. On to `CCOc1ccc(-n2c(SCC(=O)Nc3cc(C)c(NC(=O)c4ccccc4)cc3OC)nnc2-c2cccc(Cl)c2)cc1`, for which the inhibition was 6.75%. As to `CC1C(=O)N(Cc2cn(CC3CCCCC3)nn2)CCS(=O)(=O)N1Cc1ccc(-c2cccc(N(C)C)c2)cc1` (centres undefined), the inhibition is -2.56%.

In the case of `O=C(Nc1cccc(Cl)c1)OC1CC2CC1[C@H]1CCCCN1[C@H]2Cc1ccccc1` (some centres undefined), the inhibition is -2.76%. For the compound `NNC(=O)C1CCCn2c1nc1sc3c(c1c2=O)CCCC3` (centres undefined), the inhibition was 11.2% (active). Take `COc1ccc(C2Nc3ccccc3C(=O)N2Cc2cccs2)cc1COc1c(C)cccc1C` (centres undefined): the inhibition is -93.1%. With `Cc1ccccc1C(=O)Nc1ccccc1Sc1ccccc1`, the inhibition was 10.4% (active). For the compound `O=C(OCc1ccc(-c2ccccc2)cc1)c1cccc(O)c1`, the inhibition was 9.14% (active). As for `CCN1C(=O)[C@H]2[C@@H](c3ccc(-c4ccc(OC)cc4)cc3)N[C@@](Cc3ccccc3)(C(=O)OC)[C@H]2C1=O`, the inhibition is -1.71%. `Cc1ccc(NC(=S)NNC(=O)CSc2nnc(SCc3ccccc3Cl)s2)cc1`: the inhibition is 9.53% (active). With `O=C(Cc1ccc(Cl)c(Cl)c1)Nc1ccc(SC(F)F)cc1`, the inhibition was 8.77% (active). Regarding `CCOC(=O)[C@]12CCCCC/C=C\1N(Cc1ccc(OC)cc1)C(=O)[C@H]2CC(=O)NCCCN1CCCC1=O`, the inhibition is 5.47%. For the compound `O=S1(=O)c2c(cccc2N2CCSCC2)Oc2ccccc2CN1Cc1cn(Cc2ccc(F)cc2)nn1`, the inhibition is -0.02%. Turning to `CC(C)(C)NC(=O)C(c1cccnc1)N(C(=O)c1cnco1)c1ccc(C(C)(C)C)cc1` (centres undefined), the inhibition is -6.7%.

On to `CC(=O)OCCN1CCCC12CCC(c1ccccc1)CC2` (centres undefined), for which the inhibition was -1.85%. Take `COc1ccc(C2(CNC(=O)Cc3ccc(OC)c(OC)c3)CCCC2)cc1`: the inhibition is 0.4%.

Regarding `Cc1cccc(OCCC(=O)OCc2csc(CC(=O)Nc3ccccc3C)n2)c1`, the inhibition is -0.41%. Turning to `O=C(COC(=O)c1ccc(NS(=O)(=O)c2cccs2)cc1O)Nc1ccc(F)cc1`, the inhibition is 8.44%. As to `C=CCN1C(=O)[C@@H](CC(=O)NCCCCc2ccccc2)[C@]2(C(=O)OCC)CCCCC/C=C/12`, the inhibition was 3.44%. With `COC(=O)[C@H](C(C)C)N1CCc2nnn(Cc3ccc(C)cc3)c2-c2ccccc2S1(=O)=O`, the inhibition was 2.97%. For the compound `O=C(CSCc1ccc(Br)cc1)Nc1ccc(S(=O)(=O)N2CCCCCC2)cc1`, the inhibition is 12.9% (active). As for `COc1ccc(CC(=O)c2ccc(O)cc2O)cc1OC`, the inhibition is 9.65% (active). Turning to `COc1cccc(NC(=O)CCNS(=O)(=O)c2ccc3c(c2)oc(=O)n3C)c1`, the inhibition was -2.66%. As to `CC(=O)Nc1ccc(OC[C@@H](O)CN2CCC(C(O)(c3ccccc3)c3ccccc3)CC2)cc1`, the inhibition was 2.29%.

For the compound `CCOc1ccc(Nc2nc(Cc3nnc(SCC(=O)NC4CCCC4)n3C)cs2)cc1`, the inhibition was -1.2%. On to `COC(=O)c1cccc(Cn2ccc3ccc(-c4ccc5ccn(C(=O)C6CCCCC6)c5c4)cc32)c1`, for which the inhibition is -4.69%.

Regarding `Clc1ccc(C(Cn2ccnc2)OCc2ccsc2Cl)c(Cl)c1` (centres undefined), the inhibition is 8.72% (active). `CC(=O)c1ccc(Cc2ncc(C(F)(F)F)cc2Cl)s1`: the inhibition was -2.56%. Consider `CCOc1ccccc1C1CC(c2cccc(NS(C)(=O)=O)c2)=NN1C(=O)c1ccccc1` (centres undefined), for which the inhibition is 12.6% (active). The same measure for `C=CCN1C(=O)[C@@H](CC(=O)N2CCN(C(=O)c3ccco3)CC2)[C@]2(C(=O)OC)CCCCC=C12`: 1.66%; for `Cc1ccc(C)c(NC(=S)NCC(c2cccnc2)N2CCOCC2)c1` (centres undefined): 4.64%; for `CCOc1ccc2nc(Cl)c(C3CC(c4ccccc4)=NN3C(=O)c3cccs3)cc2c1` (centres undefined): -2.13%.

On to `CCOC(=O)[C@]12CCCCC/C=C\1N(Cc1ccc(OC)cc1)C(=O)[C@H]2CC(=O)NCc1ccc(C)o1`, for which the inhibition was -1.43%. On to `Cc1cc(C)n2ncc(C(=O)Nc3ccc4c(c3)OCCO4)c2n1`, for which the inhibition is -3.48%. Turning to `CC(C)c1ccc(S(=O)(=O)N2CCN(C(C)C(=O)NC3CCCC3)CC2)cc1` (centres undefined), the inhibition is 0.12%. As for `O=C(CSc1nnc(-c2ccccc2)n1Cc1ccco1)Nc1ccccc1-c1ccccc1`, the inhibition was 3.73%. Turning to `CCOC(=O)[C@]12CCCC=C1N(Cc1ccc(OC)cc1)C(=O)[C@@H]2CC(=O)N1CCOCC1`, the inhibition is -0.05%. Take `O=C(CSc1nnc(SCc2ccc(Cl)cc2)s1)N/N=C/c1ccccc1Cl`: the inhibition is 0.99%. As for `CC1(C)C=Cc2c(ccc3c2OC[C@@H](c2ccc(O)cc2O)C3)O1`, the inhibition was 19.4% (active).

For `CC(CCN1CCC(C(O)(c2ccccc2)c2ccccc2)CC1)Oc1ccc(C(F)(F)F)cc1` (centres undefined), the inhibition was 3.8%.

For `Nc1[nH]c(/C=C2/CCCCC2n2[nH]c(=O)n(-c3ccccc3)c2=O)c(Cc2ccccc2)[n+]1Cc1ccccc1` (centres undefined), the inhibition was -3.48%. Consider `COC(=O)c1cccc(NS(C)(=O)=O)c1`, for which the inhibition is -1.45%.

For the compound `COC(=O)C12C=C3CC(c4ccccc4)=C3C(=O)N1Cc1[nH]c3ccccc3c1C2` (centres undefined), the inhibition was -5.87%. Take `O=C(CSc1nc(Nc2ccccc2)nc(N2CCOCC2)n1)Nc1cc(Cl)ccc1O`: the inhibition was 10.2% (active).

As for `CCCCC(=O)N[C@@H]1CC[C@@]23CCCN2C(=O)CCC[C@H]3[C@H]1C`, the inhibition is -6.42%. As for `Cc1cc(C)cc(NC(=S)NCCc2c[nH]c3ccccc23)c1`, the inhibition is 16.1% (active). Turning to `C=CCN1C(=O)[C@@H](CC(=O)NCCCOCCCC)[C@]2(C(=O)OCC)CCCCC/C=C/12`, the inhibition is -0.06%. The same measure for `COc1ccc(NS(=O)(=O)c2ccc(C)c(C(=O)NCC(c3cccs3)N3CCOCC3)c2)cc1` (centres undefined): -1.97%; for `O=C(NCc1ccccc1)C1=C[C@@H](c2ccc(C(F)(F)F)cc2)C[C@@H](OCc2ccc(CO)cc2)O1`: 10.7% (active). In the case of `C=CCn1c(SCC(=O)Nc2ccc(NC(C)=O)cc2)nc2sc(C)c(C)c2c1=O`, the inhibition was -2.65%. In the case of `Cc1c[nH]c2cccc(-c3ccc(Cl)cc3)c12`, the inhibition is -9.67%. `CCCCCCN1C[C@@H](O)[C@H](n2cc(COC(=O)c3ccccc3)nn2)C[C@@H]1c1ccc(Cl)cc1`: the inhibition is -1.65%. Regarding `CCOC(=O)[C@@]12CCC3=C1N(CCC3)C(=O)[C@H](CC(=O)N1CCN(C(=O)c3ccco3)CC1)C2`, the inhibition was -6.34%. As to `O=C(CSc1nnc(Nc2ccccc2F)s1)NC1CCCC1`, the inhibition was -2.83%. The same measure for `CCOC(=O)[C@]12CCCC=C1N(Cc1ccc(OC)cc1)C(=O)[C@@H]2CC(=O)NCc1cccs1`: -2.4%; for `COC(=O)CC1CCc2cc(C)cc(C(CC(C)C)NC(=O)[C@H](CC(C)C)NC(=O)OCc3ccccc3)c2O1` (some centres undefined): -2.33%; for `Cc1ccc(S(=O)(=O)N2CCN(C(=O)COC(=O)CNC(=O)c3ccc(C(C)(C)C)cc3)CC2)c(C)c1`: -2.11%.

For the compound `O=C(CSCc1ccc([N+](=O)[O-])cc1)Nc1cccc(C(=O)Nc2ccccc2C(=O)O)c1`, the inhibition was 0.74%. Under `CCN(CC)C(=O)CC[C@@H]1CC[C@]2(CCCN(S(=O)(=O)C3CCCCC3)C2)O1` stands -0.83%; under `CCOC(=O)c1ccc(CS(=O)c2ccc(Cl)cc2)o1` (centres undefined), -2.74%; under `CC(C)(C)CC(=O)Nc1nc(C(N)Cc2ccc(C(F)(F)F)cc2)cs1` (centres undefined), -1.9%. The same measure for `C=CCC[C@H](Cc1ccc(F)cc1)C(=O)OC[C@@H](Cc1c[nH]c2ccccc12)NC(=O)[C@H](CC=C)CC(=O)N[C@H](CO)Cc1ccccc1`: 3.73%; for `CC(C)CNS(=O)(=O)CC1NCCc2ccccc21` (centres undefined): -3.23%. For the compound `COc1ccccc1CCNC(=O)C1CCN(c2nc(C)cc(C)n2)CC1`, the inhibition was -1.54%. As to `CC(=O)Nc1ccc(C(=O)CSc2nnc(Cc3ccccc3)o2)cc1`, the inhibition is 2.43%. In the case of `N#Cc1cccc(C(=O)NCC2CCN(C(=O)C(=O)c3cc4ccccc4o3)CC2)c1`, the inhibition was -3.28%.

For the compound `O=C(CSc1nc2ccccc2s1)NN=Cc1ccc(O)cc1O`, the inhibition was 3.8%.

For the compound `Cc1ccc(-n2c(SCC(=O)Nc3ccc(S(=O)(=O)Nc4nccs4)cc3)nnc2-c2cccnc2)cc1`, the inhibition is 5.12%. With `COC(=O)[C@H](C(C)C)N(CCCc1cn(Cc2ccccc2)nn1)S(=O)(=O)c1ccc(F)cc1Br`, the inhibition was 2.02%. Turning to `COc1ccc([N+](=O)[O-])cc1NCC(=O)c1ccc(C)cc1`, the inhibition is 0.13%.

In the case of `O=C(CCCCCN1C(=O)C2C3C=CC(C3)C2C1=O)Nc1ccccn1` (centres undefined), the inhibition is 2.59%.

For the compound `COc1ccnc(C(=O)N2CCC(Oc3cccnc3)CC2)c1`, the inhibition is 1.66%. The same measure for `O=C1[C@H]2[C@@H](c3ccc(Cl)cc3)N3C(=O)N(c4cccc(F)c4)C(=O)[C@@]3(Cc3ccccc3)[C@H]2C(=O)N1C1CCCCC1`: -3.52%. With `C=CCN(Cc1ccc2c(c1)OCO2)C(C#CC1CC1)C(C)(C)C` (centres undefined), the inhibition is -5.97%.

`COc1ccc(OC)c(-c2c(=O)n(OCc3ccccc3Br)c3ccccc3[n+]2[O-])c1`: the inhibition was 0.86%. In the case of `CCOC(=O)C(=O)N(Cc1ccccc1)c1ccccc1C(=O)Nc1cc(OC)ccc1OC`, the inhibition was 4.35%. On to `COc1ccc(-c2ccc(CN3C(CC(C)C)C(=O)N(Cc4cn(CC5CCCCC5)nn4)CCS3(=O)=O)cc2)cc1` (centres undefined), for which the inhibition was 9.87% (active).

`COC(=O)[C@]12C[C@H](CC(=O)N3CCN(C(=O)C4CC4)CC3)C(=O)N(CCC3=CCCCC3)C1=C[C@H](C(C)C)O[C@@H]2C1CC1`: the inhibition was -8.05%.

For the compound `N#Cc1ccc(OC[C@@H](O)CN2CCC(C(O)(c3ccccc3)c3ccccc3)CC2)c(F)c1`, the inhibition is 0.92%. Under `Cc1[nH]nc(-c2ccc(OCc3cnn(-c4ccccc4)c3)cc2O)c1Oc1ccc(Cl)cc1` stands 0.84%. For the compound `Cc1ccc(-c2nnc(SCC(=O)Nc3ccc(Oc4ccccc4)cc3)n2Cc2ccco2)cc1`, the inhibition is 9.36% (active). For `CN(C)S(=O)(=O)c1cccc(NC(=O)COC(=O)C2(c3ccccc3F)CCCC2)c1`, the inhibition is 14.4% (active). In the case of `C[C@H](C(=O)N(C)c1ccccc1)[C@@H](O)c1ccc(Cl)cc1`, the inhibition is -3.74%. The same measure for `COC(=O)c1c(C)[nH]c(C(=O)/C=C/c2ccc(Cl)cc2)c1C`: 9.17% (active); for `Cc1cc(NC(=O)CSCC(=O)NC(C)c2ccccc2)no1` (centres undefined): -2.03%.
